Measured values from PubChem BioAssay (EPA / NIEHS).
Where “and” joins values, the source holds several entries; their conditions need not be identical. Identical values can stand only once. Records with an inconclusive call do not appear. Calls of active or inactive are those of the source. How the source made its calls, unless noted: active means hit-call score of the fitted dose curve at least 0.9, where 1 is the maximum; inconclusive means response in the unintended direction; inactive means score below 0.9.

What was measured:
PGR (gene 5241) = PGR (gene 5241) (UniProt P06401); assay: NVS_NR_hPR: NovaScreen (NVS) Nuclear Receptor Binding Assay for human Progestron Receptor (PR) (AID 2283360);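 further: active means loss of bound radioligand signal versus DMSO baseline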
Chain of PGR (gene 5241) (P06401 whole entry, looked up): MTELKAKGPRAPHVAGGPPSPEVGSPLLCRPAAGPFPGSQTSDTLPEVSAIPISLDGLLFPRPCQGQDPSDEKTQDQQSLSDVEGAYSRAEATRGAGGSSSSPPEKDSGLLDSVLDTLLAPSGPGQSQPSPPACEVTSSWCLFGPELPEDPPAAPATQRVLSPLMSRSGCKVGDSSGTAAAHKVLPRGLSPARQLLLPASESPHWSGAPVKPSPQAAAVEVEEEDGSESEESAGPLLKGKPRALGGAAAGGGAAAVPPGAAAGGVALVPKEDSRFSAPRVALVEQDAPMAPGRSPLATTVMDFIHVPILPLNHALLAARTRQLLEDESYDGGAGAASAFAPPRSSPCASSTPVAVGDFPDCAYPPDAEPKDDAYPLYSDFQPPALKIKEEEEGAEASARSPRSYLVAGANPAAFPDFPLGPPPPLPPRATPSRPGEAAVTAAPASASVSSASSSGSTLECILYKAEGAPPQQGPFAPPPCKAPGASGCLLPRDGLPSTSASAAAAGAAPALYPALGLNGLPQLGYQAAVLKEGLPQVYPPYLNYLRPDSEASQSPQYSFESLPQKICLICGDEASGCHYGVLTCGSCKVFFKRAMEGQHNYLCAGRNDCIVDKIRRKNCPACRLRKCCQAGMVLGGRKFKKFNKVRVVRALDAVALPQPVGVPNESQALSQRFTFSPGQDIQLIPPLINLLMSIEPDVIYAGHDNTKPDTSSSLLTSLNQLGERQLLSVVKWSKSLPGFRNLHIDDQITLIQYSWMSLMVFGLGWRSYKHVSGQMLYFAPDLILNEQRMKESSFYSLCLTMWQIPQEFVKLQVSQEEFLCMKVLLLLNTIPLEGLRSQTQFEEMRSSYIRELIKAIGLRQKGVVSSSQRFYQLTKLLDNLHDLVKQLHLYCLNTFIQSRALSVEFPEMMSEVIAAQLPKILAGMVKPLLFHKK
How it was run: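 Competitive displacement of a labelled radioligand from T47D-derived receptor protein is measured in a cell-free format. Initial testing uses 25 uM in duplicate, with positive and negative controls on every plate.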

[1] = biological target: Estrogen receptor beta (Homo sapiens) (UniProt Q92731); assay: OT_ER_ERbERb_1440: Odyssey Thera (OT) 24-hour HEK293T Protein-Complementation Assay for Estrogen Receptor-beta/-beta Homodimer (AID 2283380);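 further: scored as signal increase over DMSO baseline for both agonists and antagonists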
Chain of Estrogen receptor beta (Homo sapiens) (Q92731 whole entry, looked up, the tested form may be a part): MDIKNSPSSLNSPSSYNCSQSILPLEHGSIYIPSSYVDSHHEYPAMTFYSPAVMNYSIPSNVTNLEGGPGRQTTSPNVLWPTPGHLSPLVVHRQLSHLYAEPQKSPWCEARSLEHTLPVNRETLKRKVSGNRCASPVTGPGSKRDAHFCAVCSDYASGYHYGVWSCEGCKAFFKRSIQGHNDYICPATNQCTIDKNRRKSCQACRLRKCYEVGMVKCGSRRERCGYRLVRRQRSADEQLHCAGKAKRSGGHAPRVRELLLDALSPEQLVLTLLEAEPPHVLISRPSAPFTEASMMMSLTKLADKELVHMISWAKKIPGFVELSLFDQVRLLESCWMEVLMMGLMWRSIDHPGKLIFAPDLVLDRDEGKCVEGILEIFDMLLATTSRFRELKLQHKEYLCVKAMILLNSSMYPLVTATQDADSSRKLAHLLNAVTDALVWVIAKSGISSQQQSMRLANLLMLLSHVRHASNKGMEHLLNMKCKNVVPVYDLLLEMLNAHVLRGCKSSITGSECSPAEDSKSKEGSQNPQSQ
How it was run: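 HEK293T cells stably expressing ER beta LBD (aa 310-547) homodimer fragment-complementation reporter, dosed 24 h. Cells formaldehyde-fixed, Draq5-stained; gain in nuclear (agonist) or nuclear plus cytoplasmic (antagonist) fluorescence versus DMSO read by laser scanning cytometry.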

[2] = biological target: Retinoic acid receptor alpha (Homo sapiens) (UniProt P10276); assay: NVS_NR_hRARa_Agonist: NovaScreen (NVS) Nuclear Receptor Binding Assay for human Retinoic Acid Alpha Receptor Agonism (RAR) (AID 2283361)
How it was run: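 Cell-free TR-FRET binding readout with extracted receptor protein, read 2 hours after dosing; gain-of-signal fitted relative to DMSO. Screened in duplicate at 25 uM, actives then run in concentration-response.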

[3] = biological target: human Thyroid Receptor Alpha (TRa), THRA (gene 7067) (UniProt P10827); assay: NVS_NR_hTRa_Antagonist: NovaScreen (NVS) Nuclear Receptor Binding Assay for human Thyroid Receptor Alpha Antagonism (TRa) (AID 2283362);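 further: activity is loss of signal relative to DMSO baseline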
Chain of human Thyroid Receptor Alpha (TRa), THRA (gene 7067) (P10827 whole entry, looked up): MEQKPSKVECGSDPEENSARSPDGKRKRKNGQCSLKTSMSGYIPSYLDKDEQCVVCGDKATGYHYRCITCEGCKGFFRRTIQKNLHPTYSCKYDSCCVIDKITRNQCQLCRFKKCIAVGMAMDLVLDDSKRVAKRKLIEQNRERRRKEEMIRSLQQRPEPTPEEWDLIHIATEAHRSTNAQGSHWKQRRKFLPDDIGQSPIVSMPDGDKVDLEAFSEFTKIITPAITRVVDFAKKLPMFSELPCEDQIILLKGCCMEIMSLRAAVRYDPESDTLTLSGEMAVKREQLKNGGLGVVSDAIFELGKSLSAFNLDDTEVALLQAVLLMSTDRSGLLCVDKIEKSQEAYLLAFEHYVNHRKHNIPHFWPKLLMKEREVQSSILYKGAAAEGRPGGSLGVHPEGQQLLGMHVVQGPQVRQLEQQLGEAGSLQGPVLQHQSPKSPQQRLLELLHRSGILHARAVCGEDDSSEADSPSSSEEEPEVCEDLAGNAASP
How it was run: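 Actives from a duplicate 25 uM single-point screen were retested in concentration series. The cell-free antagonist-format binding assay was read by AlphaLISA chemiluminescence at 1 h, scored as signal loss relative to DMSO.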

[4] = biological target: Glucocorticoid receptor (Homo sapiens) (UniProt P04150); assay: NVS_NR_hGR: NovaScreen (NVS) Nuclear Receptor Binding Assay for human Glucocorticoid Receptor (GR) (AID 2283363);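 on AC50: activity is loss of specific radioligand binding signal relative to DMSO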
Chain of Glucocorticoid receptor (Homo sapiens) (P04150 whole entry, looked up): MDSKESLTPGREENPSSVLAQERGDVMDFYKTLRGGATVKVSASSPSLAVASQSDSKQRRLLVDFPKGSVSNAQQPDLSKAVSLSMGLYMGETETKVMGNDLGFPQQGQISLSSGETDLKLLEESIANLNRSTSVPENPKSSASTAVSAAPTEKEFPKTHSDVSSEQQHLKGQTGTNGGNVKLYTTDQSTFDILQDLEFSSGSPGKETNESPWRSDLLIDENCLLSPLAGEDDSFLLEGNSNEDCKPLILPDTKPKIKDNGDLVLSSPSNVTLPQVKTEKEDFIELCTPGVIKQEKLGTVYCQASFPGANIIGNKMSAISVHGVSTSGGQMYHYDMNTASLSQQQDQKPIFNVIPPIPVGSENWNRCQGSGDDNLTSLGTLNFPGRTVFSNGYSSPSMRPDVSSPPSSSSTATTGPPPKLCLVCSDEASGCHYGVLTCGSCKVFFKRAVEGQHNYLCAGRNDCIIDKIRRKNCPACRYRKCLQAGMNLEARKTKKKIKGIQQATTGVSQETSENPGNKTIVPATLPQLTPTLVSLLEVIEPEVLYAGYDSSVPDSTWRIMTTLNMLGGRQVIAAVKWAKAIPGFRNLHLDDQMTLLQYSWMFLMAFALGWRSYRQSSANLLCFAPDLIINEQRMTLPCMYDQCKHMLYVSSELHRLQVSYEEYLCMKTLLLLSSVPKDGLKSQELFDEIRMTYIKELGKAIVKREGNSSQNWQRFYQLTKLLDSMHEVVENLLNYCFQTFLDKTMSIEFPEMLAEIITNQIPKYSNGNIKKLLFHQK
How it was run: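 Cell-free radioligand displacement assay on extracted human GR, read 16 h after dosing by filter-based scintillation counting. Screened in duplicate at 25 uM, then concentration series for actives; loss of signal versus DMSO baseline.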

[5] = biological target: Peroxisome proliferator-activated receptor gamma (Homo sapiens) (UniProt P37231); assay: NVS_NR_hPPARg: NovaScreen (NVS) Nuclear Receptor Binding Assay for human Peroxisome Proliferator-activated Receptor gamma (PPARg) (AID 2283370)
How it was run: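 Fluorescence polarization readout of ligand binding to extracted human PPARg, measured at 2 h. Duplicate single-point screen at 25 uM, then concentration-series retesting; activity defined as signal loss versus DMSO.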

[6] = biological target: human Serotonin Transporter (SERT), SLC6A4 (gene 6532) (UniProt P31645); assay: NVS_TR_hSERT: NovaScreen (NVS) Transporter Assay for human Serotonin Transporter (SERT) (AID 2283372)
Chain of human Serotonin Transporter (SERT), SLC6A4 (gene 6532) (P31645 whole entry, looked up): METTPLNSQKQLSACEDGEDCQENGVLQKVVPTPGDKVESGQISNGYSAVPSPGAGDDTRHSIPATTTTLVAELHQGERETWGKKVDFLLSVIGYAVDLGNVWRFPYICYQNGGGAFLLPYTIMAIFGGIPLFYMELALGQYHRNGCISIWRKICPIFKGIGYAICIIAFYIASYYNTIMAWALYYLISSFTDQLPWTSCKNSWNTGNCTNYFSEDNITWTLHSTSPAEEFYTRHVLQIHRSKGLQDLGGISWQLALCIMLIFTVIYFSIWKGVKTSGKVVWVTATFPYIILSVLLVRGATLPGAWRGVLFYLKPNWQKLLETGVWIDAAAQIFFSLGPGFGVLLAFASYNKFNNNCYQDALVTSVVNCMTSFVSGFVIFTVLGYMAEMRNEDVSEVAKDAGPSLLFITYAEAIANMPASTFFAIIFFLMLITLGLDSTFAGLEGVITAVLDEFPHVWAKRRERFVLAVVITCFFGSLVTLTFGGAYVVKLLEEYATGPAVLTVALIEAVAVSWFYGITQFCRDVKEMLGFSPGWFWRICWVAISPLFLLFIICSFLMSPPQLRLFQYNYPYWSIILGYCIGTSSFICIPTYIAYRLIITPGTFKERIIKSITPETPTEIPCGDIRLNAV
How it was run: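 Radioligand binding to native SERT in human platelet membranes, read by filter-based scintillation counting 1 h after dosing. Primary screen in duplicate at 25 uM; actives followed up in concentration series; loss of signal versus DMSO baseline.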

[7] = biological target: rat Serotonin Transporter (SERT), Slc6a4 (gene 25553) (UniProt P31652); assay: NVS_TR_rSERT: NovaScreen (NVS) Transporter Assay for rat Serotonin Transporter (SERT) (AID 2283375)
Chain of rat Serotonin Transporter (SERT), Slc6a4 (gene 25553) (P31652 whole entry, looked up): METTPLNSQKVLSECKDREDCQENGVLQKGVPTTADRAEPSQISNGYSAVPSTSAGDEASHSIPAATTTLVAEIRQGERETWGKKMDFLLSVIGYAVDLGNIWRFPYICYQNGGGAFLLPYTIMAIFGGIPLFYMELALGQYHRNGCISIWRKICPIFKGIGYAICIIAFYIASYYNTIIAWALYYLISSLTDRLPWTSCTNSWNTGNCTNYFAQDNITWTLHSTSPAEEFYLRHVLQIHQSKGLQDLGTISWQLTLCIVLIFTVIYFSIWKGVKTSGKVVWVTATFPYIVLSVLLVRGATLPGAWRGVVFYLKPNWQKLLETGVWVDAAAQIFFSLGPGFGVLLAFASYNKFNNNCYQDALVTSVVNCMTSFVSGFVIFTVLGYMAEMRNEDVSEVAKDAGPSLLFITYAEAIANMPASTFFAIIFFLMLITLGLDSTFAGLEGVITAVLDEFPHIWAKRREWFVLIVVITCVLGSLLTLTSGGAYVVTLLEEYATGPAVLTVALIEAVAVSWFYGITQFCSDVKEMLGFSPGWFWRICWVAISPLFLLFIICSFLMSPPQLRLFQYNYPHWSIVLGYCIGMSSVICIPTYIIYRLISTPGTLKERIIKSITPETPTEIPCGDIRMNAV
How it was run: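 Radioligand binding with competitive displacement on rat forebrain membrane preparations, counted by filtration and scintillation after 1 h. Primary single-point duplicates at 25 uM; active chemicals followed up in concentration-response. DMSO served as baseline.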

[8] = biological target: Estrogen receptor (Homo sapiens) (UniProt P03372); assay: OT_ERa_GFPERaERE_0480: Odyssey Thera (OT) 8-hour HeLa Transcription Induction Assay for Estrogen Receptor (AID 2283381; active means hit-call score of the fitted dose curve at least 0.9, where 1 is the maximum; inactive means score below 0.9)
Chain of Estrogen receptor (Homo sapiens) (P03372 whole entry, looked up): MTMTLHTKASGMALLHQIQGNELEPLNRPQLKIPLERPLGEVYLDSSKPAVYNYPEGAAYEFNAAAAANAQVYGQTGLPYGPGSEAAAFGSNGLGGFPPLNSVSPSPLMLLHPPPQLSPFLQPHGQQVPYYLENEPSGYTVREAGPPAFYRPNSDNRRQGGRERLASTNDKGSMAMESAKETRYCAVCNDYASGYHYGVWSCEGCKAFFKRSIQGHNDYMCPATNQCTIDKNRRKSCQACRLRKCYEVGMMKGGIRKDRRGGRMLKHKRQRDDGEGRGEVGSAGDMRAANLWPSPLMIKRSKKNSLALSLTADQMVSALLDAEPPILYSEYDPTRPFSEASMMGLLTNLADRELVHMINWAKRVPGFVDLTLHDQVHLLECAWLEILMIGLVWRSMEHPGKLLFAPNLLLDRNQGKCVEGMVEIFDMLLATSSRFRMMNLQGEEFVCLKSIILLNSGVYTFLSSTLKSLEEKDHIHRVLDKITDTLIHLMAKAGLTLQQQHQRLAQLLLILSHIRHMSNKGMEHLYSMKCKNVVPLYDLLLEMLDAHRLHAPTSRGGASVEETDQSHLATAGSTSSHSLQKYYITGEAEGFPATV
How it was run: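 HeLa cells expressing GFP reporter under estrogen response element, imaged 8 h after dosing. GFP induction quantified by high-content fluorescence microscopy image analysis; gain of signal fitted versus DMSO.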

[9] = biological target: Nuclear receptor subfamily 1 group I member 2 (Homo sapiens) (UniProt O75469); assay: NVS_NR_hPXR: NovaScreen (NVS) Nuclear Receptor Binding Assay for human Pregnane X Receptor (PXR) (AID 2283365);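 further: a drop in FRET signal versus DMSO baseline means the compound binds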
How it was run: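 Human PXR binding measured by TR-FRET in a cell-free format, 2 h exposure. Single-concentration duplicates at 25 uM preceded concentration-response retests of actives; endpoint fitted positively relative to DMSO, loss of signal indicating binding.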

[10] = tested on: guinea pig Dopamine Transporter (DAT), gene 100714898; assay: NVS_TR_gDAT: NovaScreen (NVS) Transporter Assay for guinea pig Dopamine Transporter (DAT) (AID 2283369);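 further: active compounds lower bound radioligand signal relative to DMSO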
How it was run: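 Radioligand displacement on membranes from guinea pig striatum, 2 h exposure, bound label counted by filtration and scintillation. Tested at 25 uM in duplicate, then actives in concentration series to 50 uM; DMSO as negative control.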

[11] = biological target: human Dopamine Transporter (DAT), SLC6A3 (gene 6531) (UniProt Q01959); assay: NVS_TR_hDAT: NovaScreen (NVS) Transporter Assay for human Dopamine Transporter (DAT) (AID 2283374);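 further: activity means loss of bound radioligand signal relative to DMSO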
How it was run: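 Cell-free radioligand displacement binding at human DAT, 1 h after dosing, with filtration and scintillation counting. Primary screen in duplicate at 25 uM, actives then in concentration series. Loss of bound signal versus DMSO scored.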

[12] = biological target: guinea pig Sigma Receptor, Non-selective Binding, SIGMAR1 (gene 100135589) (UniProt Q60492); assay: NVS_OR_gSIGMA_NonSelective: NovaScreen (NVS) Nuclear Receptor Binding Assay for guinea pig Sigma Receptor, Non-selective Binding (AID 2283367)
Chain of guinea pig Sigma Receptor, Non-selective Binding, SIGMAR1 (gene 100135589) (Q60492 whole entry, looked up): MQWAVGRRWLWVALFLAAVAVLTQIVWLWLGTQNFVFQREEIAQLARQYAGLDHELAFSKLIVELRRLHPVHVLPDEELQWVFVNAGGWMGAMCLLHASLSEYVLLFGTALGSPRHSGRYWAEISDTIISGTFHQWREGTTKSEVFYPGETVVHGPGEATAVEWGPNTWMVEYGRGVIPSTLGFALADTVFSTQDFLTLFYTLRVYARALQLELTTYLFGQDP
How it was run: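 Radioligand displacement on guinea pig brain membranes, read by filter-based scintillation counting 1 h after dosing. Loss of signal versus DMSO; initial duplicate single-point screen at 25 uM, actives followed in concentration series.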

[13] = biological target: human Adenosine Transporter (Adot), SLC29A1 (gene 2030) (UniProt Q99808); assay: NVS_TR_hAdoT: NovaScreen (NVS) Transporter Assay for human Adenosine Transporter (Adot) (AID 2283368)
How it was run: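 U937-derived membranes, cell-free radioligand binding, filter scintillation 1 h after dosing. 25 uM duplicate screen; hits (e.g. 30% inhibition) run in concentration-response up to 50 uM; loss of signal versus DMSO.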

[14] = biological target: Norway rat Vesicular Monoamine Transporter (VMAT2), neurotransmitter transporter, Slc18a2 (gene 25549) (UniProt Q01827); assay: NVS_TR_rVMAT2: NovaScreen (NVS) Transporter Assay for Norway rat Vesicular Monoamine Transporter (VMAT2), neurotransmitter transporter (AID 2283376);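 further: actives lower the bound radioligand signal below the DMSO level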
How it was run: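 Radioligand displacement binding on rat forebrain tissue preparation, filter-based scintillation read-out 1 hour after dosing. Primary screen in duplicate at 25 uM, then concentration series for actives; loss of signal versus DMSO.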

[15] = biological target: human Norepinephrine Transporter (NET), SLC6A2 (gene 6530) (UniProt P23975); assay: NVS_TR_hNET: NovaScreen (NVS) Transporter Assay for human Norepinephrine Transporter (NET) (AID 2283377);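 on AC50: displacement of radioligand from human NET seen as loss of scintillation signal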
How it was run: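 Cell-free radioligand binding using CHO-derived membrane protein expressing human NET, read by filter scintillation counting 1 h after dosing; loss of signal vs DMSO. Initial duplicate screen at 25 uM, actives retested in concentration series.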

[16] = biological target: mouse Estrogen Receptor alpha (Era), Esr1 (gene 13982) (UniProt P19785); assay: NVS_NR_mERa: NovaScreen (NVS) Nuclear Receptor Binding Assay for mouse Estrogen Receptor alpha (Era) (AID 2283378);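 further: hit means loss of bound radioligand signal relative to DMSO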
How it was run: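 Filter radiodetection of radioligand displacement from extracted receptor protein, measured 18 h post-dose. Single 25 uM concentration in duplicate initially, with concentration-series follow-up. Binding loss fitted relative to DMSO.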

[17] = biological target: Agonist Androgen Response Element (ARE), AR (gene 367) (UniProt P10275); assay: OT_AR_ARELUC_AG_1440: Odyssey Thera (OT) 24-hour CHO-K1 Luciferase Assay for Agonist Androgen Response Element (ARE) (AID 2283379)
How it was run: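 CHO-K1 cells carrying an ARE-driven luciferase reporter were exposed to compounds for 24 h. Luminescence was then read after adding a D-luciferin/ATP mix, and activity was scored as a gain in signal over DMSO vehicle.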

[18] = biological target: rat Androgen Receptor (AR), Ar (gene 24208) (UniProt P15207); assay: NVS_NR_rAR: NovaScreen (NVS) Nuclear Receptor Binding Assay for rat Androgen Receptor (AR) (AID 2283366)
How it was run: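 Cell-free radioligand binding on extracts of prostate from testosterone-pretreated rats, read by filter-based scintillation counting 18 h after dosing. Loss of bound signal fitted positively versus DMSO; primary screen in duplicate at 25 uM, actives followed up in concentration series.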

[19] = tested on: rat Norepinephrine Transporter (NET), gene 83511; assay: NVS_TR_rNET: NovaScreen (NVS) Transporter Assay for rat Norepinephrine Transporter (NET) (AID 2283373)
How it was run: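 Rat forebrain membranes; radioligand binding measured by filter-based scintillation counting 1 hour after dosing. Loss of specific binding versus DMSO baseline scored; primary screen in duplicate at 25 uM, actives followed up in concentration series.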

Measured: AC50

O=C(O)C(F)(F)C(F)(F)C(F)(F)C(F)(F)C(F)(F)C(F)(F)C(F)(F)F
inactive: PGR (gene 5241) | [1]

N#Cc1c(Cl)c(Cl)c(Cl)c(C#N)c1Cl
inactive: PGR (gene 5241) | [6] | [8]
active: [2] 36.9 µM | [3] 40.5 µM | [4] 0.177 µM | [5] 495 nM | [7] 8.2 µM | [1] 0.338 µM

ClC1C(Cl)C(Cl)C(Cl)C(Cl)C1Cl (configuration not stated)
active: [10] 9.83 µM and 3.74 µM | [11] 5.04 µM and 18.5 µM and 14.4 µM
inactive: PGR (gene 5241) | [9] | [1]

CNC(=O)CSP(=S)(OC)OC
inactive: [3] | [5] | [1] | [8]
active: PGR (gene 5241) 6.3 µM

CCCN(CCOc1c(Cl)cc(Cl)cc1Cl)C(=O)n1ccnc1
active: [3] 6.39 µM | [12] 8.36 µM | [13] 8.65 µM | [10] 6.57 µM | [6] 2.17 µM | [11] 6.06 µM | [7] 3.82 µM | [14] 7.49 µM | [15] 5.14 µM
inactive: PGR (gene 5241) | [4] | [5] | [1]

COP(=O)(OC)OC=C(Cl)Cl
inactive: PGR (gene 5241) | [3] | [1] | [8]
active: [5] 6970 nM

COP(=S)(OC)Oc1ccc([N+](=O)[O-])cc1
active: PGR (gene 5241) 10.3 µM | [12] 4.69 µM | [10] 20.1 µM | [6] 11.3 µM | [11] 25 µM | [7] 12.6 µM
inactive: [3] | [16] | [1] | [8]

O=S(=O)(O)C(F)(F)C(F)(F)C(F)(F)C(F)(F)C(F)(F)C(F)(F)C(F)(F)C(F)(F)F
inactive: [15]
active: PGR (gene 5241) 20.2 µM [middle of 4 runs] | [3] 12 µM | [9] 39.6 µM | [5] 16.9 µM [middle of 6 runs]

C[C@H]1[C@H](c2ccc(Cl)cc2)SC(=O)N1C(=O)NC1CCCCC1
inactive: PGR (gene 5241) | [17] | [1] | [8]

O=S1OCC2C(CO1)C1(Cl)C(Cl)=C(Cl)C2(Cl)C1(Cl)Cl (configuration not stated)
inactive: PGR (gene 5241) | [18] | [5] | [8]
active: [4] 2.29 µM | [10] 17.7 µM | [11] 10.9 µM

CCC(C)(C)C(=O)OC1=C(c2ccc(Cl)cc2Cl)C(=O)OC12CCCCC2
inactive: [2] | [11] | [17] | [1] | [8]

COc1cc(OC)nc(NC(=O)NS(=O)(=O)c2cc(NC=O)ccc2C(=O)N(C)C)n1
inactive: [3]

Oc1cc(Cl)ccc1Oc1ccc(Cl)cc1Cl
active: [19] 13.7 µM [middle of 4 runs]
inactive: [4]

CCCN(CCC)c1c([N+](=O)[O-])cc(C(F)(F)F)cc1[N+](=O)[O-]
inactive: [18]

CC(C)N(C(=O)COc1nnc(C(F)(F)F)s1)c1ccc(F)cc1
active: [6] 7.81 µM | [7] 8.58 µM

O=C(Nc1ccccc1)Nc1cnns1
active: [14] 5.31 µM
